# Results reported in PMC7862700, “An all-to-all approach to the identification of sequence-specific readers for epigenetic DNA modifications on cytosine”.
# Assays:
# Assay in all cases: DAPPL (digital affinity profiling via proximity ligation, sequencing); 10 mM Tris-HCl pH 7.5, 50 mM NaCl, 1 mM DTT, 4% glycerol, room temperature, 30 min; GST-TFs on glutathione beads, 16-mer random dsDNA library, 0.1% formaldehyde crosslink after washing; high values mean tight binding
# [1] = biological target: T1, FLI1 (Homo sapiens, UniProt Q01543 1-452); conditions: protein: recombinant; tags: N-terminal GST; dsDNA, one strand shown
# T1 sequence: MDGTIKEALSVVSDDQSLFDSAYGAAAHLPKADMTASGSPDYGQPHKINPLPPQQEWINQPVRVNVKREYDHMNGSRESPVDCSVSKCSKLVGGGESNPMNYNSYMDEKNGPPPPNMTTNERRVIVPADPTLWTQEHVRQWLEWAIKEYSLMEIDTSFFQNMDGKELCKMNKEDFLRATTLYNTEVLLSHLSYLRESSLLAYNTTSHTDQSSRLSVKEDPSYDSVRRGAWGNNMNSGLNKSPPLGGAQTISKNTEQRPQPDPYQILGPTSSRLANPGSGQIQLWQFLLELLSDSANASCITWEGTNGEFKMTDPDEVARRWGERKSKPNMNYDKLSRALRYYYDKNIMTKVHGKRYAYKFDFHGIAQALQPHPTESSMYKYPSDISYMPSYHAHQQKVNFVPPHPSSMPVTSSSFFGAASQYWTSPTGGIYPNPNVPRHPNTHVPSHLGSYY
# In short: (§1)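 Pools of DNA-barcoded human transcription factors, expressed in yeast as GST fusions on glutathione beads and combined with a tag-only sample, were incubated with 200 nmole of a 16-mer random double-stranded DNA library. Incubation took 30 min at room temperature in Tris/NaCl/DTT/glycerol buffer and was followed by washing, 0.1% formaldehyde crosslinking, proximity ligation (BsaI/T4 ligase, 1 h, 37 °C), PCR amplification and sequencing on an Illumina NextSeq500. Binding signal is the ratio of a hexamer's read frequency for a factor to its frequency for the tag-only sample.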
# [2] = biological target: T2, ELK1 (Homo sapiens, UniProt P19419 1-428); conditions: protein: recombinant; tags: N-terminal GST; dsDNA, one strand shown
# T2 sequence: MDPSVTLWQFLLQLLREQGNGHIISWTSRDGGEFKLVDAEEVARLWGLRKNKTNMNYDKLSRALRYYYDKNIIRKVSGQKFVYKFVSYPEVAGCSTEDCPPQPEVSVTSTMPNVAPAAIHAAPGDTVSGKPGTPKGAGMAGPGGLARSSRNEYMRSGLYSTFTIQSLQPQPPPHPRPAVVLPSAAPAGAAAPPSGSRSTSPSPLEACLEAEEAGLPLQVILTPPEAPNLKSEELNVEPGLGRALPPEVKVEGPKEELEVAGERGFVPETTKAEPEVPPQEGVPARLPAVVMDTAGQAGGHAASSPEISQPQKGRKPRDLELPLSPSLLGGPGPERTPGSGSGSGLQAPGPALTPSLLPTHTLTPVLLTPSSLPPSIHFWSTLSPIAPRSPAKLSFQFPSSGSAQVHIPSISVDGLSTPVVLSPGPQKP
# In short: as §1
# [3] = biological target: T3, GABPA (Homo sapiens, UniProt Q06546 1-454); conditions: protein: recombinant; tags: N-terminal GST; dsDNA, one strand shown
# T3 sequence: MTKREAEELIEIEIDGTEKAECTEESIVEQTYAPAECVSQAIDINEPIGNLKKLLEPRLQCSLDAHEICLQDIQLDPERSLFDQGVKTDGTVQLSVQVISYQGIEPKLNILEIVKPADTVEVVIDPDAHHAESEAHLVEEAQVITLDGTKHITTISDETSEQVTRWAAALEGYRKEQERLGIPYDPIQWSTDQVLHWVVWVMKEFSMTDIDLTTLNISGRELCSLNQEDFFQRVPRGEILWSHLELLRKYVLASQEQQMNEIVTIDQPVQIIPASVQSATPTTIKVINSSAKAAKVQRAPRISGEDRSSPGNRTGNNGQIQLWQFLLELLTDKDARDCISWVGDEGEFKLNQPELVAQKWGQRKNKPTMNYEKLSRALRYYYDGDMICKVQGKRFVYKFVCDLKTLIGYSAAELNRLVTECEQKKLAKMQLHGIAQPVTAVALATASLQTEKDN
# In short: as §1
# [4] = biological target: T4, ERG (Homo sapiens, UniProt P11308 1-479); conditions: protein: recombinant; tags: N-terminal GST; dsDNA, one strand shown
# T4 sequence: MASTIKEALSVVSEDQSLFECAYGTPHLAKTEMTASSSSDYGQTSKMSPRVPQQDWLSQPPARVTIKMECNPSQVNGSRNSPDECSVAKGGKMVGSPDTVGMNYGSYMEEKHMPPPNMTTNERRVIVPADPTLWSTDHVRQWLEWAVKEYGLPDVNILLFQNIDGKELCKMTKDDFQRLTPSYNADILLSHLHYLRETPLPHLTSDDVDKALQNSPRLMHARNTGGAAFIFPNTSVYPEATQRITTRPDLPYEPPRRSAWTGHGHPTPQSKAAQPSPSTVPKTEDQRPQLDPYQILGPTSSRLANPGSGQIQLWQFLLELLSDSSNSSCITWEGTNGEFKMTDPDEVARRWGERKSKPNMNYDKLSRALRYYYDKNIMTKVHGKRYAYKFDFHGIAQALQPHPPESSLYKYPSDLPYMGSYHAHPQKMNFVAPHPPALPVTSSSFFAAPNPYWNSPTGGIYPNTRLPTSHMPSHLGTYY
# In short: as §1
# [5] = biological target: ELF1 (Homo sapiens, UniProt P32519 1-619); conditions: protein: recombinant; tags: N-terminal GST; dsDNA, one strand shown
# Chain of ELF1 (P32519 whole entry): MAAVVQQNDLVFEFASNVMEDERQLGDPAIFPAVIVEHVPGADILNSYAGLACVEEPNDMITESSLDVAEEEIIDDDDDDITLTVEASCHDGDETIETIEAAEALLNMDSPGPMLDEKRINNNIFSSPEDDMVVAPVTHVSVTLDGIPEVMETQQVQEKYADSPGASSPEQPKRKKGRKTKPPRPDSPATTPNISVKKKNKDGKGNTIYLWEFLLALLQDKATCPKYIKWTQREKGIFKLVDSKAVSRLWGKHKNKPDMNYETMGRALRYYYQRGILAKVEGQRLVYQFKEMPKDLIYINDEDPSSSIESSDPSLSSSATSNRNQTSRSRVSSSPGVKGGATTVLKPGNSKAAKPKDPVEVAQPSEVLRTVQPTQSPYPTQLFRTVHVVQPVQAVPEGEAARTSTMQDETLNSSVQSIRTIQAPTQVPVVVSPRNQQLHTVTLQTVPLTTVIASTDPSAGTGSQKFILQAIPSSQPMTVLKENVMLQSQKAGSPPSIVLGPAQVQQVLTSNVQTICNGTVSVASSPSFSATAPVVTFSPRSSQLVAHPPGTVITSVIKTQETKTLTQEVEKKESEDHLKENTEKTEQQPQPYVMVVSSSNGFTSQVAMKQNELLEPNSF
# In short: as §1
# [6] = biological target: T5, EHF (Homo sapiens, UniProt Q9NZC4 1-300); conditions: protein: recombinant; tags: N-terminal GST; dsDNA, one strand shown
# T5 sequence: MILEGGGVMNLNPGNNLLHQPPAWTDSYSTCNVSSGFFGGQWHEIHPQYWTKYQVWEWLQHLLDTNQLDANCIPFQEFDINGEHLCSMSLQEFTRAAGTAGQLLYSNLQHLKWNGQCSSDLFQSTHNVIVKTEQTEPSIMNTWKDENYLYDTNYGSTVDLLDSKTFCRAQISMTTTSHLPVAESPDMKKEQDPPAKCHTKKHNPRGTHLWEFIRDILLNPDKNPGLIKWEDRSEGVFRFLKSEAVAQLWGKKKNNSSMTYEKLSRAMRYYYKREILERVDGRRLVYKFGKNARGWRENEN
# In short: as §1
# [7] = biological target: SPI1 (Homo sapiens, UniProt P17947 1-270); conditions: protein: recombinant; tags: N-terminal GST; dsDNA, one strand shown
# In short: as §1
# [8] = biological target: SPIB (Homo sapiens, UniProt Q01892 1-262); conditions: protein: recombinant; tags: N-terminal GST; dsDNA, one strand shown
# Chain of SPIB (Q01892 whole entry): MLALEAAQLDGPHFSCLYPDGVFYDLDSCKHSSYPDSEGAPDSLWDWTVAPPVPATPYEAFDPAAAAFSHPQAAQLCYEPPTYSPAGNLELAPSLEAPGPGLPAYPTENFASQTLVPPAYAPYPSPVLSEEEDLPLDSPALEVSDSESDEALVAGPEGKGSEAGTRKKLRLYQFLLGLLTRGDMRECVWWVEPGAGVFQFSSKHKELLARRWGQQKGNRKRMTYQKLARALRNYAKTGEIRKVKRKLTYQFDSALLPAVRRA
# In short: as §1
# [9] = biological target: T6, ELK3 (Homo sapiens, UniProt P41970 1-407); conditions: protein: recombinant; tags: N-terminal GST; dsDNA, one strand shown
# T6 sequence: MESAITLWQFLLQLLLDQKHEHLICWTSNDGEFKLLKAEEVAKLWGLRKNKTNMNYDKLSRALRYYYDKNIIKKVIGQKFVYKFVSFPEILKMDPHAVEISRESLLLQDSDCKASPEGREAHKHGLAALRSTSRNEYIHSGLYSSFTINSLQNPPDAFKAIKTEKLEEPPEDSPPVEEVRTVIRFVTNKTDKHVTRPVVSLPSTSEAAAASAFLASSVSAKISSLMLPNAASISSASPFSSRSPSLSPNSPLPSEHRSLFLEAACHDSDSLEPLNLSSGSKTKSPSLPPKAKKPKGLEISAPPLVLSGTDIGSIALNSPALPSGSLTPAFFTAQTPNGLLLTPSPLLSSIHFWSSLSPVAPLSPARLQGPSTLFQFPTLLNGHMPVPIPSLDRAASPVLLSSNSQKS
# In short: as §1
# [10] = biological target: T7, FEV (Homo sapiens, UniProt Q99581 1-238); conditions: protein: recombinant; tags: N-terminal GST; dsDNA, one strand shown
# T7 sequence: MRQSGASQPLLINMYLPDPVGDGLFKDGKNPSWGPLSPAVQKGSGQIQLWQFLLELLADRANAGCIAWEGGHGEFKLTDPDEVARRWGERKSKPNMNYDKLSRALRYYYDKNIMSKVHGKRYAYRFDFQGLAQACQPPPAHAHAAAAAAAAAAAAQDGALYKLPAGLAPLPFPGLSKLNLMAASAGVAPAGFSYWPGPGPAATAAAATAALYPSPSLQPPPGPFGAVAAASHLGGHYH
# In short: as §1
# [11] = biological target: ETV5 (Homo sapiens, UniProt P41161 1-510); conditions: protein: recombinant; tags: N-terminal GST; dsDNA, one strand shown
# Chain of ETV5 (P41161 whole entry): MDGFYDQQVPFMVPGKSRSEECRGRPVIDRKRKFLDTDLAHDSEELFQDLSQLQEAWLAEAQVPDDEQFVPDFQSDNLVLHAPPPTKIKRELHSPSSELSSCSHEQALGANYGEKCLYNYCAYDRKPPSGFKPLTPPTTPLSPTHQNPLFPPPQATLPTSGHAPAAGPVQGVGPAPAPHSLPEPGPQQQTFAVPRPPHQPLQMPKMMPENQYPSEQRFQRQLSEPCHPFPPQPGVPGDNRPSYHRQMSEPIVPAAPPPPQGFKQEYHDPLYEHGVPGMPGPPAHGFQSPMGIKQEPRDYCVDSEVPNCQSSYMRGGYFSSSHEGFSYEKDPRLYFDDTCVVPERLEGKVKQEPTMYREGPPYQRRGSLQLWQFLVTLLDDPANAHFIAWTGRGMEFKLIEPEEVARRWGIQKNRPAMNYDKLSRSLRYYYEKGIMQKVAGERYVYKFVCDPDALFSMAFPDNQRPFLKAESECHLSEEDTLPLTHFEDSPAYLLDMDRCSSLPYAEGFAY
# In short: as §1
# [12] = biological target: HSF1 (Homo sapiens, UniProt Q00613 1-529); conditions: protein: recombinant; tags: N-terminal GST; chain copies: 3; dsDNA, one strand shown
# Chain of HSF1 (Q00613 whole entry): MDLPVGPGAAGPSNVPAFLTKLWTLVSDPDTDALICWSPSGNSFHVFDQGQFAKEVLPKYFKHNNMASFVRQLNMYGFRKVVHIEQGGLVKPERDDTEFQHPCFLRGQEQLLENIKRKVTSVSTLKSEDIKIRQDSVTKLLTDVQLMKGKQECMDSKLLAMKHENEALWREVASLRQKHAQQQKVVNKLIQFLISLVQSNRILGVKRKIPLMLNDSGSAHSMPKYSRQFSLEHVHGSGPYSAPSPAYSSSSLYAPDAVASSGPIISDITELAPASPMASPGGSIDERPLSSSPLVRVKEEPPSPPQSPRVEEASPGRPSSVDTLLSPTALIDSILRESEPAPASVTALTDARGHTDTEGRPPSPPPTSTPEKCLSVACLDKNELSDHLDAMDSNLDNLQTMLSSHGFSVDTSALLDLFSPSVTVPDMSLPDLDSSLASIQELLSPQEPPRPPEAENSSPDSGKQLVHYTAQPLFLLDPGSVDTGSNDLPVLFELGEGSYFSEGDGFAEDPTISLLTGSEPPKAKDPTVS
# In short: as §1
# [13] = biological target: T8, SPIC (Homo sapiens, UniProt Q8N5J4 1-248); conditions: protein: recombinant; tags: N-terminal GST; dsDNA, one strand shown
# T8 sequence: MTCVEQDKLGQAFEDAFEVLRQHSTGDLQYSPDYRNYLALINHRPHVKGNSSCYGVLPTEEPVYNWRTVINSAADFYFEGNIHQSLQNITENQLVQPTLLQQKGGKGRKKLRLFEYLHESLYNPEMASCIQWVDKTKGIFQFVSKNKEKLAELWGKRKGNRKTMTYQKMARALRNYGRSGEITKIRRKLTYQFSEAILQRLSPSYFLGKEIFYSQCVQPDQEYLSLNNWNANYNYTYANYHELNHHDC
# In short: as §1
# [14] = biological target: ELF4 (Homo sapiens, UniProt Q99607 1-663); conditions: protein: recombinant; tags: N-terminal GST; dsDNA, one strand shown
# Chain of ELF4 (Q99607 whole entry): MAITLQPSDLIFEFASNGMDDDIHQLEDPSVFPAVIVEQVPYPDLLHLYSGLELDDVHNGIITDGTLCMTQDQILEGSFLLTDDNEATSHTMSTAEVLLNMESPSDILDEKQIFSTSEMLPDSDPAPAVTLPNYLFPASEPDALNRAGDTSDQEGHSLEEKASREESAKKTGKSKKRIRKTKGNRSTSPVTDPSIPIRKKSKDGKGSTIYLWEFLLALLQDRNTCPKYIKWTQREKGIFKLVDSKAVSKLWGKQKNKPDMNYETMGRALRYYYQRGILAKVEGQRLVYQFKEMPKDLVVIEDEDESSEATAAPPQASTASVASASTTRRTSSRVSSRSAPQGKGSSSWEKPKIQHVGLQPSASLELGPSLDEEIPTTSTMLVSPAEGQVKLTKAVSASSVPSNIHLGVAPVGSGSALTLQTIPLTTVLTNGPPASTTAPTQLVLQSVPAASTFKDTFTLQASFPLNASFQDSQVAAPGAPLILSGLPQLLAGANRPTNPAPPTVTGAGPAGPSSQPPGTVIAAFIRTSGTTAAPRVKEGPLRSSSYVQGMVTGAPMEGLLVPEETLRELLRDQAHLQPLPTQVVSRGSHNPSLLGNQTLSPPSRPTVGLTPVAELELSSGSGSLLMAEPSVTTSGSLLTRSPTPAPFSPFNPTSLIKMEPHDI
# In short: as §1
# [15] = biological target: T9, ELK4 (Homo sapiens, UniProt P28324-2 1-405); conditions: protein: recombinant; tags: N-terminal GST; dsDNA, one strand shown
# T9 sequence: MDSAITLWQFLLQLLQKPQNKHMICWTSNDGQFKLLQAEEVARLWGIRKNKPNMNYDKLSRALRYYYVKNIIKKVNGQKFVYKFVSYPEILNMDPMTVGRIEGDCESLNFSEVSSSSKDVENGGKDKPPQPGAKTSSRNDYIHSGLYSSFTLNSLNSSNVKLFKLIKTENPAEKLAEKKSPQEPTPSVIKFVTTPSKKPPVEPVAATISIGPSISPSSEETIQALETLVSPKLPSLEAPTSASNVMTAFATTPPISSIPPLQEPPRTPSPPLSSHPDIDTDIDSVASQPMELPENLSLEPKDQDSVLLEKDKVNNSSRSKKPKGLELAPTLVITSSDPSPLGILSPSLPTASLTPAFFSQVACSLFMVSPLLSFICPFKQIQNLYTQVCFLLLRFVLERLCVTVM
# In short: as §1
# [16] = biological target: T10, ETV2 (Homo sapiens, UniProt O00321 1-342); conditions: protein: recombinant; tags: N-terminal GST; dsDNA, one strand shown
# T10 sequence: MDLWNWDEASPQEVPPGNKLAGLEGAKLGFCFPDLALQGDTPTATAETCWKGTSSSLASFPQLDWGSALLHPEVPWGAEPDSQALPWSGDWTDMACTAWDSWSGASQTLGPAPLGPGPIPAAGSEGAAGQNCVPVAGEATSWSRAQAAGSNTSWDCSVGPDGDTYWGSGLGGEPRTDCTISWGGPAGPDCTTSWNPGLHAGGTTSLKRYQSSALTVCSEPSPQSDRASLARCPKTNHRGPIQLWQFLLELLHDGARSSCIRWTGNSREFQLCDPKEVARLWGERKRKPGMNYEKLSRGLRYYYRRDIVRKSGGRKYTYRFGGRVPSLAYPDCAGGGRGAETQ
# In short: as §1
# [17] = biological target: T11, ELF3 (Homo sapiens, UniProt P78545 1-371); conditions: protein: recombinant; tags: N-terminal GST; dsDNA, one strand shown
# T11 sequence: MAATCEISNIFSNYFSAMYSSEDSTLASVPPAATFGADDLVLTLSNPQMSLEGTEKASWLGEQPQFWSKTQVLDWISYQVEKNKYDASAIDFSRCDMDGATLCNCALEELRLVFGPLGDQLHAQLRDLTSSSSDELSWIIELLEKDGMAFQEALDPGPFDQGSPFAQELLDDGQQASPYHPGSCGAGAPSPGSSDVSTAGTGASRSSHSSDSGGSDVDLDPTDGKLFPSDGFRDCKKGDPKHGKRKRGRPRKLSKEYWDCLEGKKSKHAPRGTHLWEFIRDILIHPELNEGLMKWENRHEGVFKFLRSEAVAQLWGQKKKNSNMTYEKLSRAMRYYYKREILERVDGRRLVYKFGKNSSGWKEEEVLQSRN
# In short: as §1
# [18] = biological target: CRX (Homo sapiens, UniProt O43186 1-299); conditions: protein: recombinant; tags: N-terminal GST; dsDNA, one strand shown
# Chain of CRX (O43186 whole entry): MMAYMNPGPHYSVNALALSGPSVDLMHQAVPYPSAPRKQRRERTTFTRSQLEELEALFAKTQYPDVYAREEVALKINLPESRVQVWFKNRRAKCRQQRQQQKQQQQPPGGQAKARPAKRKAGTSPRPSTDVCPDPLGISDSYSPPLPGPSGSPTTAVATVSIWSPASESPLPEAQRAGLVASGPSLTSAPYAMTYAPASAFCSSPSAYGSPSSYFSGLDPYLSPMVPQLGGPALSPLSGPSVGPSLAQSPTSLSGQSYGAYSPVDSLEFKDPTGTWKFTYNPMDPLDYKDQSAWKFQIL
# In short: as §1
# [19] = biological target: ETV1 (Homo sapiens, UniProt P50549 1-477); conditions: protein: recombinant; tags: N-terminal GST; dsDNA, one strand shown
# Chain of ETV1 (P50549 whole entry): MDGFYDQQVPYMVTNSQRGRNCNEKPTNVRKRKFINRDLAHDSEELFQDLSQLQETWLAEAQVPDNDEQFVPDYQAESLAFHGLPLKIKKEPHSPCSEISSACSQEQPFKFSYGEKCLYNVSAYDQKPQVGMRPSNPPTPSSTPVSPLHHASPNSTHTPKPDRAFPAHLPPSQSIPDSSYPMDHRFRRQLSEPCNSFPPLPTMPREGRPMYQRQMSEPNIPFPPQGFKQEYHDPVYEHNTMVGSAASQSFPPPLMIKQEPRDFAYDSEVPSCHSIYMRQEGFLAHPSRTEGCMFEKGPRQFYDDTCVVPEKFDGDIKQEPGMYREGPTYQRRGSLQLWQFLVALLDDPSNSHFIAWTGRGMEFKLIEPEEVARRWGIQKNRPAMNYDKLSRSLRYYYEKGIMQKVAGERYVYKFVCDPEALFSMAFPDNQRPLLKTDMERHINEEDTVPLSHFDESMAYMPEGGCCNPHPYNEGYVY
# In short: as §1
sequence,measurement,setting,value
TTATTG,binding signal,[1],"1.24 fold enrichment (6-mer frequency, TF over GST control)"
same,binding signal,[2],"1.27 fold enrichment (6-mer frequency, TF over GST control)"
same,binding signal,[3],"1.28 fold enrichment (6-mer frequency, TF over GST control)"
same,binding signal,[4],"1.24 fold enrichment (6-mer frequency, TF over GST control)"
same,binding signal,[5],"1.3 fold enrichment (6-mer frequency, TF over GST control)"
same,binding signal,[6],"1.29 fold enrichment (6-mer frequency, TF over GST control)"
same,binding signal,[7],"1.18 fold enrichment (6-mer frequency, TF over GST control)"
same,binding signal,[8],"1.31 fold enrichment (6-mer frequency, TF over GST control)"
same,binding signal,[9],"1.38 fold enrichment (6-mer frequency, TF over GST control)"
same,binding signal,[10],"1.28 fold enrichment (6-mer frequency, TF over GST control)"
same,binding signal,[11],"1.32 fold enrichment (6-mer frequency, TF over GST control)"
same,binding signal,[12],"1.71 fold enrichment (6-mer frequency, TF over GST control)"
same,binding signal,[13],"1.29 fold enrichment (6-mer frequency, TF over GST control)"
same,binding signal,[14],"1.36 fold enrichment (6-mer frequency, TF over GST control)"
same,binding signal,[15],"1.43 fold enrichment (6-mer frequency, TF over GST control)"
same,binding signal,[16],"1.33 fold enrichment (6-mer frequency, TF over GST control)"
same,binding signal,[17],"1.35 fold enrichment (6-mer frequency, TF over GST control)"
same,binding signal,[18],"2.35 fold enrichment (6-mer frequency, TF over GST control)"
same,binding signal,[19],"1.24 fold enrichment (6-mer frequency, TF over GST control)"
